G9a inh = blocks human histone lysine methyltransferase G9a. Potency, µM (titrated, usually from 102 µM), for the others: at the top dose activity, negative = inhibition, most hits filed as inhibitors. Q96KQ7. G9a H3K9 monomethylation, AlphaScreen, 2 h. actives 8.8% (n = 350,000); further: potency means the concentration at half of the fitted maximal effect; nearly all actives have a fitted effect of over 75% in size
Target sequence (Q96KQ7 913-1193 limits assumed): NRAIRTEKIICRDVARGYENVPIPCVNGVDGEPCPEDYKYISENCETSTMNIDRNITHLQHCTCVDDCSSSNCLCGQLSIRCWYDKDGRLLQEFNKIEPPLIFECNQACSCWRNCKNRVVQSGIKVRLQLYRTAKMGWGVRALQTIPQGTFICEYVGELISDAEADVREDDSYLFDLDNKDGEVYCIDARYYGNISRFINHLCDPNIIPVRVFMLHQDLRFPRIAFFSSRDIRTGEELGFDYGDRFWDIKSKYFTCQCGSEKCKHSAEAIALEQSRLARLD
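Signal arises when biotinylated H3K9 peptide, once monomethylated, bridges streptavidin donor and antibody-captured acceptor beads. Enzyme at 20 nM was preincubated 15 min with test compounds; peptide 500 nM and SAM 20 uM then reacted for 2 h.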
Tau ThT inhib = blocks human tau fibril formation measured by thioflavin T | Potency, µM (top dose mostly 57.4 µM), for inactives: at the highest dose activity, negative = inhibition, hits mostly inhibitors | recombinant tau K18 P301L, heparin-induced fibrillization, ThT fluorescence | actives 2.1% (n = 270,000); further: potency means the concentration at half of the fitted maximal effect; nearly all actives have a fitted effect of over 55% in size
Target sequence (P10636 561-689 P618L limits assumed): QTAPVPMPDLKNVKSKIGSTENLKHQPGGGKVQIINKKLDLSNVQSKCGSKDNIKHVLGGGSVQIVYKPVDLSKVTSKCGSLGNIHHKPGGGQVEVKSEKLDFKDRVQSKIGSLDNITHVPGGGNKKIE
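Fibril formation assay: tau K18 P301L at 15 uM with trace Alexa 594 label, heparin inducer 20 uM, pH 7 sodium acetate buffer, 37 C for 6 hr; endpoint ThT signal.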
Tau fibril FP = inhibitors of human tau fibril formation | K18 P301L tau heparin fibrillization, Alexa594 FP, 6 h | AID 1468 | actives 0.39% (n = 280,000) | P10636 | Potency, µM (series often up to 57.7 µM), without a hit: at the highest dose activity, negative = inhibition, usual class: inhibitors; further: potency means the concentration at half of the fitted maximal effect; nearly all actives have a fitted effect of over 55% in size
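Human K18 P301L fragment (15 uM unlabeled plus 0.24 uM Alexa 594-labeled) in 100 mM sodium acetate pH 7 with compound, aggregation induced by 20 uM heparin for 6 hr at 37 C. ThT (30 uM) added for 1 hr, then Alexa 594 FP read.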
FBPA coupling cs = counter-screen for Giardia aldolase inhibitors: coupling enzyme system | coupling enzyme system counterscreen, AmpLite Red fluorescence | activity change, negative = inhibition, % at 58.2 µM, hits read low | actives 0.67% (n = 290,000) | AID 2472; in the data active means activity change below about -30%
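Counterscreen of the coupled detection system alone, without aldolase: glyceraldehyde-3-phosphate coupling enzymes plus AmpLite Red readout. Compounds at 57.5 uM final, 10 min RT preincubation, 20 min RT reaction, fluorescence 525/598 nm.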
Tau fluor counter = counter-screen for tau fibril formation inhibitors; tau K18 P301L Alexa594 fluorescence, heparin fibrillization; Potency, µM (titrated, usually from 57.7 µM), without a hit: at the highest dose activity change, negative = decrease; actives 0.93% (n = 280,000); AID 1463; further: potency means the concentration at half of the fitted maximal effect; nearly all actives have a fitted effect of over 55% in size
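Human tau K18 P301L (15 uM unlabeled, 0.24 uM Alexa 594-labeled) in 100 mM sodium acetate pH 7 with 20 uM heparin, 6 hr at 37 C. ThT 30 uM added, 1 hr ambient; Alexa 594 FP and total fluorescence read at 555/632 nm.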
Sfp inh = blocks B. subtilis Sfp PPTase activity; Q9F4F7; Biochemical Sfp PPTase activity, qHTS; Potency, µM, for inactives: largest response in the series, negative = inhibition, usual class: inhibitors; AID 1490; actives 3.5% (n = 310,000);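 further: the enzyme is Sfp with the accession as filed and its product quenches rhodamine fluorescence; potency means the concentration at half of the fitted maximal effect; 0% = enzyme reaction without inhibitor and -100% = no enzyme wells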
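After 15 min at room temperature with compound, 15 nM Sfp received 5 uM rhodamine-CoA plus 12.5 uM BHQ-2-ybbR (50 mM Hepes pH 7.6, 10 mM MgCl2). Rate came from the fluorescence difference over 30 min, ex 525/em 598 nm.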
* hit, by the source's call; ? = inconclusive; nt = no result given; ! = not confirmed by another sample; [ ] = dose if it differs, or a comment. A selection: hits, their analogues and other compounds. The true share with any hit is near 11%. Unless noted, the call rests on the fitted dose curve; in most records, active means well fitted curve in the direction sought with a large enough effect; inconclusive means small, poorly fitted or top-dose-only effect, or another doubt; inactive means no such curve, though single readings can be large; an effect the other way counts as inactive or inconclusive. Unless noted, on the % scale 0 is the no-effect control and ±100 the full control effect.

SMILES	G9a inh	Tau ThT inhib	Tau fibril FP	FBPA coupling cs	Tau fluor counter	Sfp inh
CCc1ccc(CNCCc2c[nH]c3ccccc23)cc1	?	nt	nt	0	nt	-22%
C=CCn1c(O)c(C(CC)=Nc2ccc(N(C)C)cc2)c(=O)[nH]c1=O	nt	?	?	-20	?	50µM*
C/C=C1/C2C=C(C)CC1(N)c1ccc(=O)[nH]c1C2 (configuration not stated)	32%[59 µM]	-9%	-10%	3	-18%	7%
CN1C(=O)[C@@H](NC(=O)c2cc3ccccc3[nH]2)N=C(c2ccccc2)c2ccccc21	5%[59 µM]	-9%	-9%	-2	-22%	11%
CCCc1cc2c(n1Cc1cccc(Cl)c1)C(C)C1CN(C(=O)c3ccccc3)C(C)(C(=O)OC)C21 (configuration not stated)	nt	?	-7%	-10	-10%	-3%
CC1CC(O)[C@]2(O)[C@]13CC(=O)OC[C@@]2(C)[C@@](C)(O)C(=O)C3 (some centres not stated)	nt	0%	-1%	2	1%	4%
NCCCCC(NC(CCc1ccccc1)C(=O)O)C(=O)N1CCCC1C(=O)O (configuration not stated)	-46%[2.33 µM]	-1%	?	5	-8%	-7%
CN1CCc2nc(CO)c(CO)cc2C1	nt	-7%[11.5 µM]	-5%[11.6 µM]	-4	-8%[11.6 µM]	4%
Cn1cnc([N+](=O)[O-])c1Sc1ccc([N+](=O)[O-])cc1	nt	?	-1%	0	-19%	56µM*
O=C1NC(=O)N(Cc2cccs2)C(=O)/C1=C/c1ccc(N2CCOCC2)cc1	?	?	-7%	5	-25%	50µM*
Nc1ccc(CCN2CCCC2)cc1	40µM*	nt	nt	0	nt	11%
Cn1cccc1/C=C1\C(=O)NC(=O)N(Cc2ccccc2)C1=O	?	?	3%	6	-19%	-1%
C[N+]1([O-])[C@@H]2CC[C@H]1CC(OC(=O)[C@@H](CO)c1ccccc1)C2 (some centres not stated)	22%[5.15 µM]	nt	nt	3	nt	-11%
COc1ccc(OC)c(C(O)C(C)N)c1 (configuration not stated)	-17%[59 µM]	-14%	-2%	-1	-12%	14%
CCCN1CCc2cc(O)cc3c2[C@H]1Cc1ccc(O)c(O)c1-3	1.1µM*	nt	nt	nt	nt	nt
COc1cc(/C=C2\C(=O)NC(=O)N(CCc3ccc(F)cc3)C2=O)ccc1O	40µM*	?	-13%	4	-15%	?
Cc1ncc(CNC(=O)N(CCCl)N=O)c(N)n1	17µM*!	-6%	-1%	1	-5%	-28%
CNCCc1c[nH]c2ccccc12	28µM*	-15%	-3%	3	-9%	21%
CN(C)C1C(=O)C(C(N)=O)=C(O)[C@@]2(O)C(=O)C3=C(O)c4c(O)cccc4[C@@](C)(O)C3[C@H](O)C12 (some centres not stated)	nt	7.1µM*	?	-10	?	56µM*
Clc1cccc(N2CCNCC2)c1Cl	3%[59 µM]	4%	11%	-3	9%	16%
CC(C)(C)C(O)C(Oc1ccc(-c2ccccc2)cc1)n1cncn1 (configuration not stated)	nt	nt	nt	-1	nt	-16%
CCN(CC)CCCN=Cc1c(O)n(CCc2ccc(F)cc2)c(=O)[nH]c1=O	8%	-6%	1%	0	-5%	12%
O=C(CN1CCCCC1)c1cccc(Br)c1	8.9µM*	-14%	5%	-1	-6%	-2%
Cn1c(NN=O)nc2ccccc21	8.9µM*	18µM*	-9%	-11	?	40µM*
CCCCCCCCN=Cc1c(O)[nH]c(=O)[nH]c1=O	nt	nt	2%	-1	5%	-9%
SMILES	G9a inh	Tau ThT inhib	Tau fibril FP	FBPA coupling cs	Tau fluor counter	Sfp inh
O=C(CS(=O)C(c1ccccc1)c1ccccc1)NO (configuration not stated)	3%[12.7 µM]	nt	nt	0	nt	-12%
O=C(Oc1ccccc1)N1CCC[C@@]2(CCN(Cc3nccs3)C2)C1	-6%[12.7 µM]	nt	nt	0	nt	20%
O=S1(=O)CCN(CCc2c[nH]c3ccccc23)CC1	0%	0%	8%	0	2%	24%
CCN1CCN(Cc2ccc(C)cc2)CC1	?	5%	7%	0	5%	13%
CCOP(=O)(c1ccccc1)C(O)c1ccc(F)cc1 (configuration not stated)	0.63µM*	4%	-5%	0	6%	22%
O=C(CCl)c1ccc(Oc2ccc(C(=O)CCl)cc2)cc1	?	nt	nt	nt	nt	50µM*
O=C(NCCSc1c(-c2ccccc2)[nH]c2ccccc12)c1ccc(S(=O)(=O)N2CCOCC2)cc1	?	-9%	?	nt	6.3µM*[quencher]	nt
CCOC(=O)N(c1ccccc1)P1(=S)OCC(C)O1 (configuration not stated)	17%[59 µM]	-3%	-4%	2	-1%	8%
CC1CCCCN1CC(=O)c1ccc2cc[nH]c2c1 (configuration not stated)	32µM*	?	2%	0	-27%	-19%
O=c1[nH]c(=S)[nH]c(O)c1N=Nc1ccc(OC(F)F)cc1	-42%	4µM*	6%	0	-4%	-4%
CCCNS(=O)(=O)c1ccc(OCC(=O)N2CCN(Cc3ccccc3)CC2)cc1	-24%[12.7 µM]	0%	4%	-2	-2%	2%
O=C1C=CC(=O)c2c1ccc1c2ccc2ccccc21	5µM*	nt	nt	-28	nt	3.5µM*
Oc1ccc2c3c1O[C@H]1c4oc5ccccc5c4C[C@@]4(O)C(C2)N(CC2CC2)CCC314 (some centres not stated)	?	3%	4%	nt	-7%	nt
CCc1ccc(NC(=O)CN2C(=O)C3(SCC(=O)N3c3ccc(F)c(F)c3)c3ccccc32)cc1 (configuration not stated)	?	-13%	?	nt	?	nt

From PubChem
